Measurements from PubChem BioAssay (NCATS).
Records with an inconclusive call do not appear. The source made the active and inactive calls. Cut-off read from the data, not from the text of the source, unless noted: active = potency below about 10 µM; inactive = the rest.

biological target: Lysosomal acid glucosylceramidase (Homo sapiens) (UniProt P04062); assay: Glucocerebrosidase-p2 (AID 348); conditions: purified GBA, blue fluorogenic substrate, 40 min; note: potency is the fitted concentration of half-maximal effect
Sequence (P04062 whole entry, looked up): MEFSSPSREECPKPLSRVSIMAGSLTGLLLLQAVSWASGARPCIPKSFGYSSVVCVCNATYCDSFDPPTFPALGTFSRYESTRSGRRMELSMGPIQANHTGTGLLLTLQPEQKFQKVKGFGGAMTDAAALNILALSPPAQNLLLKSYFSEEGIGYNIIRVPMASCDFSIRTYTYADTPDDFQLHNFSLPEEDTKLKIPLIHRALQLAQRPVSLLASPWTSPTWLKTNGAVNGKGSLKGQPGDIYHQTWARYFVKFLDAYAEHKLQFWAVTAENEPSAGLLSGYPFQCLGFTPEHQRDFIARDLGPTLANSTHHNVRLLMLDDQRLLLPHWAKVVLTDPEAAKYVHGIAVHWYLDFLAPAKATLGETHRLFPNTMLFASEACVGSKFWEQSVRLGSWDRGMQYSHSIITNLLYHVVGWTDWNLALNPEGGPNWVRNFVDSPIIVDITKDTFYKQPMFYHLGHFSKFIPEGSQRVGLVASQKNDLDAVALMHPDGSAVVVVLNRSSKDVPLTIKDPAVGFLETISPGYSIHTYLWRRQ
How it was run: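 Normal human glucocerebrosidase (0.2 nM) with blue fluorogenic substrate (80 uM final) in citrate/phosphate pH 5.9 with 10mM sodium taurocholate, 0.01% tween-20; 40 min RT, NaOH/glycine stop; fluorescence Ex 365/Em 440; AC50 from a titration from 0.6 nM upwards.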

Potency, inactive:
CCC(=O)OCN1C(=O)C=CC1=O > 11.4 µM
CN(C)CCCN1c2ccccc2Sc2cnccc21 > 11.4 µM
Oc1ccc(Cn2c(-c3ccc(O)cc3)nc3ccccc32)cc1 > 11.4 µM
O=C(O)CCc1c2ccc(=O)c(O)c-2oc2c(O)c(O)ccc12 > 11.4 µM
N#[N+]c1ccc(Nc2ccccc2)cc1 > 11.4 µM
O=c1c[n+](CCCC[n+]2cc(=O)o[nH]2)[nH]o1 > 11.4 µM
O=c1c2ccccc2sc2c(CO)ccc(NCCN3CCCCC3)c12 > 11.4 µM
c1ccc(NCCSc2nc3ccccc3s2)cc1 > 11.4 µM
Cc1cc(SCC(=O)c2ccc(Br)cc2)cc(C)[o+]1 > 11.4 µM
c1ccc([C@H](c2cccc3c2ccc2ccccc23)[C@H](c2ccccc2)c2cccc3c2ccc2ccccc23)cc1 > 11.4 µM
O=C(O)[C@@H](O)[C@@H](O)[C@@H](O)[C@@H](O)c1nc2ccccc2s1 > 11.4 µM
CC(C)NC[C@@H](O)c1ccc(O)c2ncccc12 > 11.4 µM
NCCSc1nc2ccccc2s1 > 11.4 µM
O=C(O)c1ccccc1-c1ccccc1C(=O)Nc1ccc2c(c1)Cc1cc(F)ccc1-2 > 11.4 µM
N/C(=N\O)c1cn([C@@H]2O[C@@H](CO)[C@H](O)[C@@H]2O)c2ncnc(NO)c12 > 11.4 µM
Cn1cnc([N+](=O)[O-])c1SCC(=O)O > 11.4 µM
ON(CCc1ccncc1)Cc1ccccc1 > 11.4 µM
Cc1cccc(C)c1NC(=O)Nc1ccc(S(N)(=O)=O)cc1 > 11.4 µM
COc1cc(C2SCCCCCCCCCCSC(c3ccc(O)c(OC)c3)SCCCCCCCCCCS2)ccc1O (stereo not given) > 11.4 µM
COc1cc(-c2[o+]c3cc(O)cc(O)c3cc2O)cc(O)c1O > 11.4 µM
CO[C@@H]1/C=C\O[C@]2(C)Oc3c(C)c(O)c4c(O)c(cc(O)c4c3C2=O)NC(=O)/C(C)=C\C=C/[C@H](C)[C@@H](O)[C@H](C)[C@H](O)[C@H](C)[C@H](OC(C)=O)[C@@H]1C > 11.4 µM
C/C(C[n+]1ccccc1)=N\N=C(N)N > 11.4 µM
C[N+](C)(C)c1ncnc2c1ncn2[C@@H]1CCCCO1 > 11.4 µM
O=C(O)CSc1nc2ccccc2[nH]1 > 11.4 µM
Cc1nc2cnc(N3CCNCC3)nc2n(-c2ccccc2)c1=O > 11.4 µM
N[C@@](CCc1ccccc1)(C(=O)O)c1ccccc1 > 11.4 µM
COCCn1c(=O)c(-c2ccccc2)nc2cnc(Nc3ccccc3)nc21 > 11.4 µM
CC(=O)N[C@@H]1CONC1=O > 11.4 µM
O=C(O)CSc1ccn(Cc2ccccc2)c1 > 11.4 µM
COc1ccccc1CCn1c(=O)c(-c2ccc(F)cc2)nc2cncnc21 > 11.4 µM
CC(C)(N)CO[C@H]1C[C@H]2CC[C@@]1(C)C2(C)C > 11.4 µM
CC(C)(C)c1ccc(NS(=O)(=O)c2ccc(N)cc2)cc1 > 11.4 µM
O=C(O)c1nnsc1-c1csnn1 > 11.4 µM
COCCn1c(=O)c(-c2ccc(OC)cc2)nc2cnc(OC)nc21 > 11.4 µM
NC(N)=NC(N)=Nc1ccc(S(N)(=O)=O)cc1 > 11.4 µM
c1c[nH]c(CN2CCOCC2)n1 > 11.4 µM
CC(C)CSC[C@@H]1O[C@H](n2cnc3c(N)nccc32)[C@H](O)[C@@H]1O > 11.4 µM
C[C@@]12CCC(=O)C=C1CC[C@H]1[C@@H]2[C@@H](O)C[C@]2(C)[C@@H]1CC[C@@]2(O)C(=O)CO > 11.4 µM
CCNc1ncc2nc(C)c(=O)n(Cc3cccc(OC)c3)c2n1 > 11.4 µM
CC(=O)Nc1nc(NC(C)=O)c2[nH]c(CO)nc2n1 > 11.4 µM

test system: not listed separately; assay: AP1 Signaling Pathway (AID 357; active = well fitted curve in either direction with a large enough effect, not every such curve was filed as active; note: % is set by controls: 0 for no effect and ±100 for the full control effect); conditions: ME-180 (cervical carcinoma) AP-1-bla reporter, EGF-induced, beta-lactamase ratio, 5 h; at 7.69 µM (top of the series) unless noted
How it was run: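 Modulation of EGF-driven AP-1 transcription was assessed with a beta-lactamase reporter in ME-180 cells. Compound and EC50 EGF were co-incubated 5 hours at 37 °C before 2.5-hour CCF4 loading at room temperature and dual-emission reading.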

Activity change, negative = inhibition, inactive:
CCC(=O)OCN1C(=O)C=CC1=O -2.18%
CN(C)CCCN1c2ccccc2Sc2cnccc21 6.06%
Oc1ccc(Cn2c(-c3ccc(O)cc3)nc3ccccc32)cc1 0.507%
O=C(O)CCc1c2ccc(=O)c(O)c-2oc2c(O)c(O)ccc12 3.21%
N#[N+]c1ccc(Nc2ccccc2)cc1 -0.339%
O=c1c[n+](CCCC[n+]2cc(=O)o[nH]2)[nH]o1 4.96%
O=c1c2ccccc2sc2c(CO)ccc(NCCN3CCCCC3)c12 -1.51%
c1ccc(NCCSc2nc3ccccc3s2)cc1 2.9%
Cc1cc(SCC(=O)c2ccc(Br)cc2)cc(C)[o+]1 -6.95%
c1ccc([C@H](c2cccc3c2ccc2ccccc23)[C@H](c2ccccc2)c2cccc3c2ccc2ccccc23)cc1 15.9%
O=C(O)[C@@H](O)[C@@H](O)[C@@H](O)[C@@H](O)c1nc2ccccc2s1 11.6%
CC(C)NC[C@@H](O)c1ccc(O)c2ncccc12 -5.62%
NCCSc1nc2ccccc2s1 1.91%
O=C(O)c1ccccc1-c1ccccc1C(=O)Nc1ccc2c(c1)Cc1cc(F)ccc1-2 -17.3%
N/C(=N\O)c1cn([C@@H]2O[C@@H](CO)[C@H](O)[C@@H]2O)c2ncnc(NO)c12 5.84%
Cn1cnc([N+](=O)[O-])c1SCC(=O)O 3.98%
ON(CCc1ccncc1)Cc1ccccc1 -5.59%
Cc1cccc(C)c1NC(=O)Nc1ccc(S(N)(=O)=O)cc1 3.48%
COc1cc(C2SCCCCCCCCCCSC(c3ccc(O)c(OC)c3)SCCCCCCCCCCS2)ccc1O (stereo not given) -0.286%
COc1cc(-c2[o+]c3cc(O)cc(O)c3cc2O)cc(O)c1O 19.4%
CO[C@@H]1/C=C\O[C@]2(C)Oc3c(C)c(O)c4c(O)c(cc(O)c4c3C2=O)NC(=O)/C(C)=C\C=C/[C@H](C)[C@@H](O)[C@H](C)[C@H](O)[C@H](C)[C@H](OC(C)=O)[C@@H]1C 1.83%
C/C(C[n+]1ccccc1)=N\N=C(N)N 1.19%
C[N+](C)(C)c1ncnc2c1ncn2[C@@H]1CCCCO1 10.7%
O=C(O)CSc1nc2ccccc2[nH]1 3.97%
Cc1nc2cnc(N3CCNCC3)nc2n(-c2ccccc2)c1=O -4.43%
N[C@@](CCc1ccccc1)(C(=O)O)c1ccccc1 4.96%
COCCn1c(=O)c(-c2ccccc2)nc2cnc(Nc3ccccc3)nc21 -24.1%
CC(=O)N[C@@H]1CONC1=O 10.9%
O=C(O)CSc1ccn(Cc2ccccc2)c1 -4.91%
COc1ccccc1CCn1c(=O)c(-c2ccc(F)cc2)nc2cncnc21 -8.06%
CC(C)(N)CO[C@H]1C[C@H]2CC[C@@]1(C)C2(C)C 4.93%
CC(C)(C)c1ccc(NS(=O)(=O)c2ccc(N)cc2)cc1 3%
O=C(O)c1nnsc1-c1csnn1 2.29%
COCCn1c(=O)c(-c2ccc(OC)cc2)nc2cnc(OC)nc21 2.45%
NC(N)=NC(N)=Nc1ccc(S(N)(=O)=O)cc1 3.63%
c1c[nH]c(CN2CCOCC2)n1 6.52%
CC(C)CSC[C@@H]1O[C@H](n2cnc3c(N)nccc32)[C@H](O)[C@@H]1O 4.75%
C[C@@]12CCC(=O)C=C1CC[C@H]1[C@@H]2[C@@H](O)C[C@]2(C)[C@@H]1CC[C@@]2(O)C(=O)CO -10.2%
CCNc1ncc2nc(C)c(=O)n(Cc3cccc(OC)c3)c2n1 -13.2%
CC(=O)Nc1nc(NC(C)=O)c2[nH]c(CO)nc2n1 9.97%
